# Screening results (PubChem BioAssay)
# Wnt bcat act – activators of Wnt/beta-catenin signaling; Wnt/beta-catenin reporter cell assay, activator, plate reader; activation, % at 9.35 µM; 1.2% of 300,000 active; AID 743398; in the data active = activation above about 30%, passing the limit was not always enough; inconclusive = no clear call, values can overlap the other calls;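 note: 0% = neutral control wells and 100% = positive control wells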
# esBAF inh – blocks esBAF chromatin remodeling in mouse ES cells. Bmi1-luciferase knock-in reporter, 24 h; 100% = twice the neutral-well signal. 2% of 350,000 active. AID 602393. reporter increase, % at 12.5 µM; in the data active = activation above about 40%; inconclusive = no clear call, values can overlap the other calls;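 note: 0% = median of the plate's neutral control wells and 100% = double that signal; a rise in the Bmi1 reporter signal indicates esBAF inhibition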
# C2C12 statin – suppressors of simvastatin-induced myotoxicity in C2C12 myotubes; ATP luminescence, 48 h; scaled: DMSO 0, geranylgeraniol control 100; rescue of ATP level, % at 7.49 µM; 0.78% of 330,000 active; AID 602340;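 active = mean ATP rescue above about 67%, or every replicate alone reaching that limit, limit read from the data, passing the limit was not always enough; inconclusive = no clear call, values can overlap the other calls; inactive = mean under the limit and some replicate under it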;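 note: myotubes were challenged with 10 µM simvastatin during compound exposure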
# MITF act – MITF TRPM1 promoter activation in melanoma cells. SK-MEL-5 TRPM1-promoter luciferase, 24 h; % of positive control, neutral wells = 0. activation, % at 12.5 µM. 0.75% of 300,000 active. AID 588334;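 active = mean activation of at least 80% with every replicate also reaching 80%; inconclusive = mean reaches 80% but some replicate falls short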;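 note: 0% = neutral control wells and 100% = parthenolide positive control wells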
# Rtt109 HAT inh – C. albicans Rtt109 histone acetyltransferase inhibition; Q5AAJ8; purified Rtt109/Vps75, ThioGlo CoA-SH fluorescence, 4 h; inhibition, % at 34.9 µM; 0.16% of 330,000 active; AID 540336;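 active = inhibition of at least 50% in every replicate; inconclusive = best replicate reaches 50% inhibition but some replicates fall short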
# Target sequence (Q5AAJ8 whole entry, looked up): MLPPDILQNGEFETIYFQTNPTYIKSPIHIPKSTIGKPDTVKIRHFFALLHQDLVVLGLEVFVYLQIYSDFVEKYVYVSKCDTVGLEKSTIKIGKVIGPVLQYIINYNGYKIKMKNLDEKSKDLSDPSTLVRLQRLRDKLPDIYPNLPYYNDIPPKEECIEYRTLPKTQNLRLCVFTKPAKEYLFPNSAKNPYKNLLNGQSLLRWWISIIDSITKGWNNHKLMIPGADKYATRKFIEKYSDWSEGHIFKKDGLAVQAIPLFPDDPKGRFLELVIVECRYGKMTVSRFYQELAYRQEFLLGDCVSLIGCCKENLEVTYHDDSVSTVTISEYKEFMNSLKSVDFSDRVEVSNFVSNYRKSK
# * marks the source's active call; other numbers are inactive results; ? = inconclusive; · = no result shown. In the library only some 3.1% were active in any assay of this set; here they are far more common.
SMILES,Wnt bcat act,esBAF inh,C2C12 statin,MITF act,Rtt109 HAT inh
CC(=O)c1sc(NC(=O)c2ccccc2C)nc1C,9,76*,-19,67,5
Cc1cc(Cl)c2oc(C(=O)N(C)C3CCOC3)c(C)c2c1 (configuration not stated),27,42*,-2,69,11
COc1cccc(/C=C2/Sc3ccc(C(=O)NCCCN4CCCC4)cc3NC2=O)c1,1,-6,-9,-54,60*
COc1ccc(Cl)cc1C(=O)Nc1ccc(Br)c(C)n1,20,61*,-31,5,-3
C[C@@H]1CN([C@@H](C)CO)S(=O)(=O)c2ccc(C#CC3CC3)cc2O[C@H]1CN(C)C(=O)Nc1cc(F)ccc1F,·,·,-29,·,·
CCOc1ccc(S(=O)(=O)Nc2ccccc2SC)cc1,-2,0,7,5,-20
C[C@@H]1CCCCO[C@@H](CN(C)S(C)(=O)=O)[C@H](C)CN([C@H](C)CO)C(=O)c2cc(NC(=O)Nc3ccc4c(c3)OCO4)ccc2O1,·,-1,·,·,·
CCOC(=O)/C=C/[C@H]1CC2(CCO1)SCCCS2,26,55*,-10,71,-30
CC1CCN(c2ccc3c(c2)S(=O)(=O)c2cccc(C(=O)NCc4ccc(F)cc4)c2C3=O)CC1,7,70*,-9,·,-1
COc1ccc(NC(=O)c2sccc2C)c([N+](=O)[O-])c1,-2,55*,-14,51,1
O=C(/C=C/c1ccc(Cl)cc1)N1CCN(c2c(Cl)cccc2[N+](=O)[O-])CC1,-3,·,·,1,-9
O=c1oc2ccccc2c(Nc2ccc(O)cc2)c1[N+](=O)[O-],·,-5,133*,-37,2
Clc1cccc(CNc2ccn3nc(-c4cccc(Cl)c4)cc3n2)c1,-3,58*,3,·,·
O=C(C[C@H]1CC[C@@H]2[C@H](COC[C@@H](O)CN2Cc2ccccc2F)O1)NC1CCC1,·,0,5,·,·
CCOc1nc(Nc2ccc(F)cc2)nc(N2CCN(c3ccc(OC)cc3)CC2)n1,·,8,110*,10,-3
Cc1cccc(NC(=O)Nc2ccc(C#N)cc2)n1,3,20,26,-18,0
CCOC(=O)C1=C(CSc2nc(CC)c(C)cc2C#N)OC(N)=C(C#N)C1c1ccccc1 (configuration not stated),·,5,-3,·,14
C[C@H](CO)N1C[C@H](C)[C@@H](CN(C)Cc2ccc(C(=O)Nc3ccccc3N)cc2)Oc2ccc(NC(=O)Nc3ccc(C(F)(F)F)cc3)cc2C1=O,·,-9,82*,·,·
COc1ccccc1C(=O)COC(=O)c1ccccc1O,9,?,-6,0,5
C[C@@H]1CCCCO[C@@H](CN(C)Cc2ccc3c(c2)OCO3)[C@H](C)CN([C@H](C)CO)C(=O)c2cc(NC(=O)CCC(F)(F)F)ccc2O1,·,-2,·,·,·
c1ccc2c(c1)ncn2-c1ncnc2sc3c(c12)CCCC3,-2,5,-8,-10,4
O=[N+]([O-])c1cc2c(cc1C=Nc1ccccc1)OCO2,·,0,4,-45,4
COc1ccc(NC(=O)C2CCN(c3nc(-c4ccc(OC)cc4)no3)CC2)cc1,3,-23,-17,·,5
CCCC(=O)Nc1nc(-c2ccccc2)ns1,?,·,·,?,3
O=C(Nc1nc(-c2nc3ccccc3s2)cs1)c1ccco1,-3,52*,-25,·,2
SMILES,Wnt bcat act,esBAF inh,C2C12 statin,MITF act,Rtt109 HAT inh
Cn1c(=O)c2c(ncn2CC(=O)OCC(=O)NC2CCCc3ccccc32)n(C)c1=O (configuration not stated),0,-10,88*,-2,-7
C[C@@H]1CN([C@@H](C)CO)C(=O)c2cc(NC(=O)Nc3ccccc3)ccc2O[C@@H]1CN(C)C(=O)Nc1ccc2c(c1)OCO2,·,2,·,·,·
CN1CCN(Cn2cc(/C=C/C(=O)c3ccccc3)c3ccccc32)CC1,·,62*,25,?,-2
COc1cccc(C(=O)Nc2ccc3c(c2)C(=O)c2ccccc2C3=O)c1,10,·,·,63,50*
CC(=O)Nc1nnc(CCN2CCCCC2)s1,·,7,-2,·,·
COC(=O)C[C@H]1CC[C@H]2[C@H](COc3ccc(NC(=O)c4cc(C)on4)cc3C(=O)N2C)O1,·,-5,-2,·,·
COc1ccc(NC(=O)c2cc3ccccn3n2)cc1,31*,-23,-10,·,3
Cc1cccc(/C(N)=N/OC(=O)c2cccc3ccccc23)c1,25,49*,10,41,1
c1c2c(cc3sc(N4CCCCC4)nc13)OCO2,54*,·,·,-4,-1
Cc1noc(C)c1S(=O)(=O)Nc1ccc2c(c1)C(=O)N([C@H](C)CO)C[C@@H](C)[C@@H](CN(C)S(=O)(=O)c1cn(C)cn1)O2,·,7,1,·,·
O=C(NCCN1CCOCC1)c1cccc(S(=O)(=O)N2CCCCC2)c1,0,·,·,3,-1
O=C(NCc1cccs1)c1ccncc1,0,-1,3,·,5
CO[C@@H]1CN(C)C(=O)c2ccc(NC(=O)Nc3cccc(F)c3)cc2OC[C@H](C)N(C(C)=O)C[C@@H]1C,·,4,-15,·,·
COc1c(Br)cc(C(N)=O)cc1OCc1ccccc1,·,·,·,-3,-13
Cc1cc(C(=O)Nc2ccc3ccccc3c2)c(C)o1,34*,1,10,70,0
CCN=c1scc(-c2ccco2)n1/N=C/c1ccc(O)cc1,·,33,-5,·,-1
O=C(O)C[C@@H]1C=C[C@@H](NC(=O)c2ccncc2)[C@H](CO)O1,·,2,-5,·,·
CCOC(=O)c1cnc2c(c(C)nn2C)c1Oc1ccc(OC)cc1,49*,-12,6,·,·
O=C(Nc1ccc(NC(=O)c2ccccc2F)cc1)c1cccs1,37*,74*,-9,137*,-7
CC(O)CNCc1ccccc1C(F)(F)F (configuration not stated),41*,-2,11,-1,0
CCCC(=O)Nc1ccc2c(c1)C(=O)N(C)[C@@H]1CC[C@@H](CC(=O)Nc3cn(C)nc3C)O[C@@H]1CO2,·,2,10,·,·
Cc1ccc(-c2ccc(C(=O)Nc3cccc(F)c3)o2)c2ccccc12,0,12,3,24,0
Cc1ccc(OCC(=O)O/N=C(\N)c2ccncc2)c(C)c1,20,69*,42,161*,-6
COc1ccc(S(=O)(=O)N[C@H]2CC[C@@H](CC(=O)O)O[C@H]2CO)cc1,·,0,2,·,·
Cc1ccc(N/C=C(/C#N)c2ccsc2)cc1C,·,62*,7,47,-4
Cn1ccc(NC(=O)c2ccc(Cl)cc2)n1,18,26,17,50,-2
